Screening results (PubChem BioAssay)
D2 ag-1 = HTS Assay for Allosteric Agonists of the Human D2 Dopamine Receptor: Primary Screen for Agonists; activation, % at 2 µM; HEK293 T-REx D2 cells, calcium flux agonist mode; 0.53% of 340,000 active; D(2) dopamine receptor (Homo sapiens), P14416;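 active = activation over 3 SD above normal in the single-dose calcium agonist read, cut at about 30% in these data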
Target sequence (P14416 whole entry, looked up): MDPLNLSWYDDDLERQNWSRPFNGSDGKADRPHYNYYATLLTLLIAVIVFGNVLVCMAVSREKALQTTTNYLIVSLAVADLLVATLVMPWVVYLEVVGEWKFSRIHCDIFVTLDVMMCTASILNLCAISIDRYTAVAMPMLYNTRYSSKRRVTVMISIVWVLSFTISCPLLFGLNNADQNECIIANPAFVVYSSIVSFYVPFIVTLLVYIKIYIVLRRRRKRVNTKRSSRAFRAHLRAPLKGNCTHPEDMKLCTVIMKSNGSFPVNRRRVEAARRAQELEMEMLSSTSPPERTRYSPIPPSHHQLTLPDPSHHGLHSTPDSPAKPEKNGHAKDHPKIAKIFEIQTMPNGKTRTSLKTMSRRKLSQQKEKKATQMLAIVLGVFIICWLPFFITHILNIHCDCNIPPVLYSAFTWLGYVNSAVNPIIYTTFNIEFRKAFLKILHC
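In this primary screen, compounds producing a positive calcium signal within 180 s of addition to tetracycline-induced, force-coupled HEK293 Trex D2 cells are flagged; cells are dye-loaded with a no-wash calcium kit beforehand.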
D2 ag-2 = Beta-Arrestin HTS for Positive Allosteric Modulators of the Human D2 Dopamine Receptor: Agonists; DiscoveRx PathHunter D2 beta-arrestin, luminescence, 90 min; 100% = 57 uM dopamine signal; activation, % (concentration not given with the values); 0.084% of 360,000 active; in the data active = activation above about 40%
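DiscoveRx PathHunter D2 beta-arrestin cells (2,100/well) attached overnight, then compound-stimulated 90 min at 37 C in HBSS/10 mM HEPES/0.1% Tween-20 buffer; beta-galactosidase complementation read by luminescence after 1 h at ambient temperature. Dopamine 57 uM final (EC100) as control.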
D2 antag = HTS Assay for Allosteric Antagonists of the Human D2 Dopamine Receptor: Primary Screen for Antagonists | HEK293 TREx D2 cells, calcium flux, dopamine EC80 | D(2) dopamine receptor (Homo sapiens), P14416 | inhibition, % at 10 µM | 2% of 340,000 active; in the data active = inhibition above about 30%; inactive = below that, where a call was filed
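Tetracycline-induced HEK293 TREx cells expressing D2 receptor forced-coupled to calcium signalling, loaded with no-wash calcium dye. Compounds added and calcium flux read 180 s, then dopamine added at EC80 and read a further 180 s.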
D2 PAM-1 = Beta-Arrestin HTS for Positive Allosteric Modulators of the Human D2 Dopamine Receptor: Potentiators; D(2) dopamine receptor (Homo sapiens), P14416; DiscoveRx D2 beta-arrestin cells, luminescence, 90 min; 100% = 57 uM dopamine signal; potentiation, % (test concentration not listed); 0.23% of 360,000 active; AID 624464, 2012; in the data active = potentiation above about 50%
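PathHunter D2 cells, attached overnight at 37 deg C, received compound in DMSO plus dopamine at EC20 (50 nM final) for 90 min at 37 deg C. Beta-arrestin recruitment was read as luminescence after 1 h with detection reagent at ambient temperature.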
D2 PAM-2 = HTS Assay for Positive Allosteric Modulators of the Human D2 Dopamine Receptor: Primary Screen for Potentiators; 0.34% of 340,000 active; AID 485347, 2010; potentiation, % at 10 µM; HEK293 T-REx D2, calcium flux, EC20 dopamine potentiation; D(2) dopamine receptor (Homo sapiens), P14416;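 active = potentiation over 3 SD above the plate norm, cut at about 30% in these data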
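Calcium flux readout, no-wash dye, 1 read/s. Inducible HEK293 Trex D2 line, overnight 30 C. Compound alone 180 s (agonist flags), then EC20 dopamine, another 180 s to score potentiation.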
Hits are given with their value; - = inactive; ? = inconclusive; . = no result given. Sampled rows, rich in hits. Any-hit rate of the full collection: about 2.4%.

SMILES	D2 ag-1	D2 ag-2	D2 antag	D2 PAM-1	D2 PAM-2
CC(NC(=O)Cn1cnnn1)c1cccc(C(F)(F)F)c1 (centres undefined)	-	-	-	-	38
NC(=O)CSc1nnc(-c2cnccn2)n1-c1ccccc1	-	-	-	-	36
Cc1nn(C)c2ncc(C(=O)c3ccccc3O)cc12	-	-	47.9	-	-
c1cc2c(cc1C1=Nn3c(nnc3C3CCCCC3)SC1)OCO2	-	-	33	-	-
Cc1cccc(N2CCN(C(=O)c3cc4c(=O)[nH]c5ccc(C)cc5c4s3)CC2C)c1 (centres undefined)	.	.	.	.	-
COc1ccc(-c2nnc(NC(=O)C(C)C)s2)c(OC)c1	-	-	-	-	36
CC(=O)c1c(C)[nH]c(C(=O)OCCCCN2C(=O)c3ccccc3C2=O)c1C	-	-	48	-	-
Cc1ccc(NC(=O)COc2ccc(-n3cnnn3)cc2)cc1C	-	-	42	-	-
Cc1ccc(CNC(=O)c2cc3c(s2)CN(Cc2ccccc2)C3)cc1	-	-	39	-	-
COc1ccc(CN2CCN(C(=O)c3cccs3)CC2)cc1	81	-	95	-	-
CCOC(=O)/C(C#N)=C/c1ccc(-c2ccc(C)cc2)o1	-	.	.	.	-
CC1(C(=O)Nc2cccc(OC(F)(F)F)c2)Cc2c(-c3ccc(C(N)=O)cc3)ccnc2O1 (centres undefined)	.	-	.	-	.
Cc1c(C(=O)Nc2ccc(S(=O)(=O)Nc3ncccn3)cc2)oc2ccccc12	-	-	46	-	-
CCc1ccc(-c2cc(C)no2)cc1S(=O)(=O)NCCN1CCC(C)CC1	-	-	-	-	-
OC(COCc1cccs1)CN1CCCCCC1 (centres undefined)	-	-	-	-	-
C/C(=N\Nc1ccc(Cl)c(C(=O)O)c1)c1ccc(N2CCOCC2)cc1	-	-	33	-	-
CC(O)CNCCOc1ccccc1OCc1ccccc1 (centres undefined)	-	-	45	-	-
CC(C)COc1ccc(-c2nnc(-c3ccco3)o2)cc1	-	-	-	-	30.0
CCOC(=O)C1=CCN(S(=O)(=O)c2ccccc2C)C1c1ccc(Cl)c(Cl)c1 (centres undefined)	.	-	.	-	.
O=C(CCSCc1ccc(Cl)cc1)N1CCN(c2ccccc2F)CC1	-	.	.	.	-
CCCN(Cc1cccs1)C(=O)Nc1cc(Cl)ccc1C	-	.	.	.	-
COc1ccc(-n2nc(C(=O)Nc3ccc(Cl)cn3)c3c4ccccc4n(C)c3c2=O)cc1Cl	-	.	.	.	.
CCn1c2ccccc2c2cc(NC(=O)Cc3ccc(S(=O)(=O)N4CCOCC4)s3)ccc21	-	-	36	-	-
Cc1ccc(OCC(=O)Nc2ccccc2C(=O)OCc2cc(=O)n3c(C)csc3n2)cc1	-	.	.	.	-
C=CCNC(=S)N1CCN(CCN=CC2=C(O)CC(c3ccc(Cl)cc3)CC2=O)CC1 (centres undefined)	-	-	-	-	-
SMILES	D2 ag-1	D2 ag-2	D2 antag	D2 PAM-1	D2 PAM-2
COc1cccc(CNC(=O)Nc2cc(C(=O)NCc3cccc(F)c3)ccc2N2CCCC2)c1	-	.	.	.	-
O=C(NNC(=O)c1cccc(C(F)(F)F)c1)c1ccc(-n2cnnn2)cc1	.	-	.	-	.
CCOC(=O)c1c(S(=O)(=O)NCC2CCN(CCc3cccs3)CC2)c(C)n(C)c1C	-	-	43	-	-
Cn1c(=O)c(C(=O)COC(=O)c2cc(C(F)(F)F)nc3ccccc23)c(N)n(Cc2ccccc2)c1=O	-	.	-	.	-
O=C(NCc1ccccc1)c1onc(CSc2ccccc2)c1C(=O)NCC1CC1	-	-	38.8	-	-
CCN(CC(=O)NCc1ccc(F)cc1)C(=O)/C=C/c1ccc(OC)cc1	-	-	-	-	-
O=C(c1ccc(S(=O)(=O)Nc2ccccc2Cl)cc1)N1CCCC1	.	-	.	-	.
O=S(=O)(c1cccc(NC(=S)Nc2ccc(Br)cc2Cl)c1)N1CCOCC1	-	-	37.8	-	-
CCCN1C(=O)c2cccc3c(N4CCCCC4)ccc(c23)C1=O	-	-	-	-	-
CCN(Cc1nc(-c2ccc(OC)c(OC)c2)no1)C(=O)c1ccc2c(c1)OCO2	-	-	37	-	-
Brc1ccc(C2=Nc3cccc4cccc(c34)N2)o1	-	?	-	84.0	-
OC(CCN1CCCCC1)(c1ccccc1)C1CCCCC1 (centres undefined)	-	-	46.4	-	-
Cc1cccc(C(=O)NC2CCN(CC(=O)NCc3ccccc3F)CC2)c1	-	-	41.6	-	-
COc1ccccc1C/C(N)=N/OC(=O)c1ccc(C)c([N+](=O)[O-])c1	.	?	.	145	-
COc1ccc(CCNc2nc(SCc3ccccc3Cl)nc3ccccc23)cc1OC	-	.	.	.	-
CN(CCc1ccccc1)C(=O)c1ccc(NC(=O)Cc2cccc(NC(=O)C3CCN(C(=O)c4ccccc4)CC3)c2)cc1	.	-	.	-	.
OCCNCc1cc(Br)ccc1OCc1ccccc1Cl	-	-	41.8	-	-
CCC(=O)Nc1cc(C(=O)NCC2CCCN2CC)c(OC)cc1N(C)C (centres undefined)	-	-	73.2	-	-
CC(=O)C(=Nc1ccc(Cl)cc1Cl)NNc1cccc(Cl)c1	-	?	-	125	-
CC1=C(c2ccc(C)c(C)c2)S(=O)(=O)N=C1N1CCC(C(=O)NCCc2ccc(Cl)cc2)CC1	-	.	.	.	-
CCc1cc(=S)n2c([nH]c3ccccc32)c1C#N	-	-	-	-	32
CC(C)c1ccc(NC(=O)CN2C(=O)c3cccc4cccc2c34)cc1	-	.	.	.	-
COc1ccccc1N1CCN(C(CNS(=O)(=O)c2cccs2)c2cccnc2)CC1 (centres undefined)	-	-	-	-	-
C/C(=N\NC=O)c1ccncc1	-	-	-	-	30
Cc1cc(NC(=O)c2ccc3c(c2)C(=O)N(C2CCCCC2)C3=O)no1	-	-	55.5	-	-
CC(=O)c1ccc(N2CCN(C(=O)C3CCCN(S(=O)(=O)c4ccc(Br)s4)C3)CC2)cc1 (centres undefined)	-	.	.	.	-
Cc1cccc(NC(=O)C2CCCN(C(=O)Nc3ccc(F)cc3)C2)c1 (centres undefined)	-	-	31	-	-
